From PubChem BioAssay (NCI)
“And” between values parts separate entries of the source, which are not always exact repeats. Identical values can stand only once. This is part of a sample that, as a whole, favours compounds with a hit. Of some 83,000 tested, about 20% had one in any assay.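 Percent growth is the endpoint: 0 to 100 indicates growth inhibition (40 means 60% inhibition), 0 means no net growth, and negative values indicate cell death.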 The source made the active and inactive calls. The calls were made as follows: active = growth percent below 10; inactive = the rest.

Tests used:
Assay in all cases: NCI-60 one-dose screen, 48 h (100 = growth as untreated, 0 = no growth, -100 = all killed)
SN12C renal = tested on: SN12C renal
UO-31 renal = tested on: UO-31 renal
TK-10 renal = tested on: TK-10 renal
ACHN renal = tested on: ACHN renal
CAKI-1 renal = tested on: CAKI-1 renal
A498 renal = tested on: A498 renal
HL-60(TB) leukemia = tested on: HL-60(TB) leukemia
CCRF-CEM leukemia = tested on: CCRF-CEM leukemia
MOLT-4 leukemia = tested on: MOLT-4 leukemia
SR leukemia = tested on: SR leukemia

Measured: growth

CC[C@](O)(C(=O)O)c1cc2n(c(=O)c1CO)Cc1cc3ccccc3nc1-2
active: UO-31 renal; 10 µM unless noted -61% | TK-10 renal; 10 µM 6.69% | ACHN renal; 10 µM unless noted -57.1% | CAKI-1 renal; 10 µM unless noted -28.8% | A498 renal; 10 µM unless noted -76.5% | HL-60(TB) leukemia; 10 µM unless noted -44.6% | CCRF-CEM leukemia; 10 µM unless noted -24.5% | MOLT-4 leukemia; 10 µM unless noted -38.3% | SR leukemia; 10 µM unless noted -20.3%
inactive: SN12C renal; 10 µM unless noted 17%

CC[C@@]1(O)C[C@H](OC2CC(N(C)C)C(OC3CC(O)C(OC4CCC(=O)C(C)O4)C(C)O3)C(C)O2)c2c(cc3c(c2O)C(=O)c2c(O)ccc(O)c2C3=O)[C@H]1C(=O)OC (some centres not stated)
active: UO-31 renal; 10 µM unless noted -57.2% | TK-10 renal; 10 µM 6.04% | ACHN renal; 10 µM unless noted -86.9% | CAKI-1 renal; 10 µM unless noted -53.5% | A498 renal; 10 µM unless noted -78.6% | HL-60(TB) leukemia; 10 µM unless noted -9.74% | CCRF-CEM leukemia; 10 µM unless noted 4.1% | MOLT-4 leukemia; 10 µM unless noted 7.32% | SR leukemia; 10 µM unless noted 1.06%
inactive: SN12C renal; 10 µM unless noted 24.3%

CC(=O)O[C@H]1C[C@@H]2OC3C=C(C)CCC3(C)[C@@]1(C)[C@@]21CO1 (some centres not stated)
active: SN12C renal; 10 µM unless noted -9.69% and 0.846% | UO-31 renal; 10 µM unless noted -5.32% and -11.9% | TK-10 renal; 10 µM -18.9% and -20.4% | ACHN renal; 10 µM unless noted -34.8% and -29.9% | CAKI-1 renal; 10 µM unless noted -16.9% and -24.9% | A498 renal; 10 µM unless noted -38.7% | HL-60(TB) leukemia; 10 µM unless noted -42% | CCRF-CEM leukemia; 10 µM unless noted 2.26% | MOLT-4 leukemia; 10 µM unless noted -15.6% and -30.2% | SR leukemia; 10 µM unless noted -17.5%

S=C(SSC(=S)N1CCCCC1)N1CCCCC1
inactive: SN12C renal; 10 µM 96.1% | UO-31 renal; 10 µM 102% | TK-10 renal; 10 µM 109% | ACHN renal; 10 µM 106% | CAKI-1 renal; 10 µM 95.6% | A498 renal; 10 µM 105% | A498 renal; 100 µM 72.4% | HL-60(TB) leukemia; 10 µM 86.4% | HL-60(TB) leukemia; 100 µM 14.7% | CCRF-CEM leukemia; 10 µM 91.1% | MOLT-4 leukemia; 10 µM 85% | SR leukemia; 10 µM 86.2%
active: SN12C renal; 100 µM -42.3% | UO-31 renal; 100 µM -12.3% | TK-10 renal; 100 µM -61.8% | ACHN renal; 100 µM -51% | CAKI-1 renal; 100 µM -77.7% | CCRF-CEM leukemia; 100 µM -38.1% | MOLT-4 leukemia; 100 µM 0.424% | SR leukemia; 100 µM -8.68%

Cc1cc(N=Nc2ccccc2C)ccc1N
inactive: SN12C renal; 10 µM unless noted 28.9% | UO-31 renal; 10 µM unless noted 19.3% | TK-10 renal; 10 µM 124% | ACHN renal; 10 µM unless noted 85.3% | CAKI-1 renal; 10 µM unless noted 54.7% | MOLT-4 leukemia; 10 µM unless noted 29.3%
active: HL-60(TB) leukemia; 10 µM unless noted 8.96% | CCRF-CEM leukemia; 10 µM unless noted 4.33%

COc1ccc(OC)c(/C=C/[N+](=O)[O-])c1
active: UO-31 renal; 10 µM unless noted -81.9% | TK-10 renal; 10 µM -31.9% | ACHN renal; 10 µM unless noted -67.9% | CAKI-1 renal; 10 µM unless noted -3.49% | HL-60(TB) leukemia; 10 µM unless noted 1.04% | CCRF-CEM leukemia; 10 µM unless noted 8.78% | MOLT-4 leukemia; 10 µM unless noted -4.18% | SR leukemia; 10 µM unless noted -13%
inactive: SN12C renal; 10 µM unless noted 15.9% | A498 renal; 10 µM unless noted 18.5%

CN1CCN(c2ccc([N+](=O)[O-])c3no[n+]([O-])c23)CC1
active: SN12C renal; 10 µM unless noted -63.9% | UO-31 renal; 10 µM unless noted -48.4% | TK-10 renal; 10 µM -95.4% | ACHN renal; 10 µM unless noted -84% | CAKI-1 renal; 10 µM unless noted -75.2% | A498 renal; 10 µM unless noted -34.8% | HL-60(TB) leukemia; 10 µM unless noted -42.4% | CCRF-CEM leukemia; 10 µM unless noted -30.6% | MOLT-4 leukemia; 10 µM unless noted -46%
